In the library only some 2.8% were active in any assay of this set; here they are far more common.
Glyco luc inh: N-linked glycosylation inhibition | D54 ERlucT glycosylation luciferase reporter, 24 h; percent of 100 nM tunicamycin response | reporter increase, % at 12.5 µM | actives 0.23% (n = 360,000);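 active = mean luciferase reporter signal, scaled so untreated is 0 and the glycosylation-blocking control 100, at or above a set limit in every replicate; inconclusive = mean reaches the limit but not every replicate does; inactive = mean below the limit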;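 also: luciferase carries N-glycosylation sites so blocking glycosylation raises the light; 0% = median of neutral control wells and 100% = median of 100 nM tunicamycin wells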
NSD2 inh: NSD2 (human) methyltransferase inhibition; O96028; NSD2 peptide methylation, AlphaScreen, 120 min; inhibition, % at 12.5 µM; actives 0.54% (n = 310,000); in the data active = inhibition above about 50%
Target sequence (O96028 whole entry, looked up): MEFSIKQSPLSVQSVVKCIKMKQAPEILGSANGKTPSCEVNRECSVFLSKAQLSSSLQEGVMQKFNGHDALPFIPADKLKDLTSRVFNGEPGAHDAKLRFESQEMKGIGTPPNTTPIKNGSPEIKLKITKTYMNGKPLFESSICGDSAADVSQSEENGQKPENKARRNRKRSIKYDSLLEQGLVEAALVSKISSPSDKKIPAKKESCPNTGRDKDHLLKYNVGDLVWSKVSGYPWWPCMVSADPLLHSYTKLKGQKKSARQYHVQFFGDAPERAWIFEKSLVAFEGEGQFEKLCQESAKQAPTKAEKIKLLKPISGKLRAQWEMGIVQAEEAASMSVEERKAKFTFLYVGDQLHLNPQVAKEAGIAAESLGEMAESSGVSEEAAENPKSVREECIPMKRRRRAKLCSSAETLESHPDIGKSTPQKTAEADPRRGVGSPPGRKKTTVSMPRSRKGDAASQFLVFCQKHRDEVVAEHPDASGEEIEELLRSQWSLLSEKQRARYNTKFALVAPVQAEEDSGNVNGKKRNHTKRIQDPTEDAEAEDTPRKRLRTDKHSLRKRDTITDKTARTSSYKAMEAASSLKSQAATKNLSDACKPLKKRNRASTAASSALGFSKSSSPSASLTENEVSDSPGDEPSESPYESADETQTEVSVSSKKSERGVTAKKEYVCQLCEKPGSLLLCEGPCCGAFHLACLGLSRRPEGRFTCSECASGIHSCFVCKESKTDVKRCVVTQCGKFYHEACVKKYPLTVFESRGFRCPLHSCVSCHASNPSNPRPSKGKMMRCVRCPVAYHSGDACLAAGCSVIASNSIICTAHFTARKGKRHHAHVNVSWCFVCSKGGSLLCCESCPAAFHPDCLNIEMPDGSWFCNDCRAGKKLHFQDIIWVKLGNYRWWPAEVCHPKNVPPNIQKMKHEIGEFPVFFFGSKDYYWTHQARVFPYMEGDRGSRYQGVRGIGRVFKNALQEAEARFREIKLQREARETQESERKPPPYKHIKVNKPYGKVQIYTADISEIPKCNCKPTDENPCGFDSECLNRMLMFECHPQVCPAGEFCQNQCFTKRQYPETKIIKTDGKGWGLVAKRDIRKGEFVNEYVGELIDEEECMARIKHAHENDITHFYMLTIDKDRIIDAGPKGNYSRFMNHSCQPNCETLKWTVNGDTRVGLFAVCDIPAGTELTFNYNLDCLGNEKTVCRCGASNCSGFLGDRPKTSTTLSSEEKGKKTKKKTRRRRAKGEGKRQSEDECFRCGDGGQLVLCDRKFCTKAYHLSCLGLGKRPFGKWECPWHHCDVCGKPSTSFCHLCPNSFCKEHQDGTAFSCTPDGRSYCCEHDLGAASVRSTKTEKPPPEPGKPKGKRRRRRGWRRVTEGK
Env fusion inh: inhibitors of HIV Env-mediated cell fusion | HeLa-JRFL Env/CEM21 cell fusion, luciferase | inhibition, % at 12.3 µM | actives 1.1% (n = 360,000) | AID 651610;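 active = mean replicate inhibition score of at least 50 and every replicate individually at or above 50; inconclusive = only one of the two criteria met; inactive = mean below 50 and not all replicates reaching 50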;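 also: 0% = plate neutral controls and 100% = maraviroc near 300 nM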
PAX8 reporter: lowers PAX8-driven luciferase in RMG-I cells; RMG-I TPO-luciferase reporter, SteadyGlo, 24 h; inhibition, % at 12.6 µM; actives 1.2% (n = 360,000);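 active = mean replicate inhibition at least 60% with every replicate also reaching 60%; inconclusive = only one of the two criteria is met; inactive = mean below 60% and not all replicates reaching 60%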;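 also: luciferase light reporting Pax8 driven TPO promoter activity; plate controls were median of neutral control wells for no effect and mitoxantrone controls for full effect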
Shn3 inh set2: Schnurri-3 reporter inhibition in Clone20 osteoblasts | Clone20 osteoblast Shn3 3'UTR firefly luciferase, 24 h | inhibition, % at 12.5 µM | actives 0.52% (n = 360,000);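 active = mean inhibition of at least 75% with every replicate also reaching 75%; inconclusive = mean inhibition at least 75% but some replicate below; inactive = mean inhibition below 75%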;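 also: 0% = median of neutral control wells and 100% = pilot-screen positive control compound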
EBV LMP1 NFkB: inhibitors of Epstein-Barr LMP1-induced NF-kappaB reporter. LMP1-induced NF-kappaB luciferase reporter cells, luminescence. inhibition, % at 12.5 µM. actives 0.69% (n = 350,000); in the data active = inhibition above about 41%; inconclusive = no clear call, values can overlap the other calls;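 also: 0% = neutral control wells and 100% = reference inhibitor control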
* = called active by the depositor; ? = inconclusive; / = not tested or not shown; [ ] = dose if it differs, or a comment.

SMILES | Glyco luc inh | NSD2 inh | Env fusion inh | PAX8 reporter | Shn3 inh set2 | EBV LMP1 NFkB
N#C[C@@H]1[C@H](c2ccc(C#CC3CCCCC3)cc2)[C@H](CO)N1S(=O)(=O)c1ccccc1 | / | / | -3[16.7 µM] | 84* | / | /
CC(=O)N(C)C[C@H]1Oc2ncc(-c3ccc(C(=O)N(C)C)cc3)cc2C(=O)N([C@H](C)CO)C[C@H]1C | / | / | 12[16.7 µM] | -2 | / | /
COc1ccc(NC(=O)N2C[C@H](O)COC[C@@H]3O[C@H](CC(=O)NC4Cc5ccccc5C4)CC[C@H]32)cc1 | / | / | / | 5 | / | /
C[C@H](CO)N1C[C@H](C)[C@@H](CN(C)C(=O)Cc2ccccn2)Oc2ncc(-c3ccc(F)cc3)cc2C1=O | / | / | 3[16.7 µM] | 19 | / | /
COC(=O)C1=C(SC)N(c2ccc(OC)cc2)C(c2ccccc2)CC1=O (stereo not drawn) | 1 | 0 | 1 | 18 | -8 | 7
CCCCNC(=O)N(O)C1N(/N=C/c2cccs2)C(=S)SC1(C)C (stereo not drawn) | -2 | 0 | 67* | 5 | 3 | -1
O=S(=O)(Nc1cccc(-c2cn3cccnc3n2)c1)c1ccc(F)cc1 | 0 | -3 | / | 77* | -1 | 0
Cc1[nH]n(-c2ccccc2)c(=O)c1C(C[N+](=O)[O-])c1ccccc1Cl (stereo not drawn) | -3 | 8 | / | / | 7 | 1
COc1ccc([Si](C)(C)[C@@H]2[C@@H](CCn3cc([C@H](O)c4ccccc4)nn3)O[C@]3(C(=O)N(Cc4cccc(N5CCOC5=O)c4)c4ccccc43)[C@H]2C)cc1 | / | / | -15[16.7 µM] | ? | / | /
CCCNC(=O)N[C@H]1CC[C@@H](CCn2cc(C3CCCC3)nn2)O[C@@H]1CO | / | / | 16[16.7 µM] | 4 | / | /
O=C(NCC[C@@H]1CC[C@H](NC(=O)c2cnccn2)[C@H](CO)O1)Nc1ccc(Cl)cc1 | / | / | 4[16.7 µM] | -1 | / | /
C[C@@H]1CN([C@H](C)CO)C(=O)c2cccc(NC(=O)CCCCCC(=O)Nc3ccccc3N)c2O[C@@H]1CN(C)Cc1ccc(C(F)(F)F)cc1 | / | / | / | 56 | / | /
Cc1cc(-n2c(C)cc(C(=O)CSc3ncnc4ccccc34)c2C)no1 | -3 | -2 | 51* | 27 | 54 | 10
COc1ccc(NC(=O)Nc2ccc3c(c2)C(=O)N([C@H](C)CO)C[C@H](C)[C@H](CN(C)Cc2ccc4c(c2)OCO4)OCCCC[C@H](C)O3)cc1 | / | / | 68*[16.7 µM] | 41 | / | /
CC(C)CC#Cc1ccc([C@@H]2[C@H]3CN(C(=O)Nc4ccccc4)CCCCN3[C@H]2CO)cc1 | / | / | / | 74* | / | /
COc1cccc(-c2csc3ncnc(Sc4nnnn4C)c23)c1 | -11 | / | -151 | 99* | -12 | 75*
Cc1ccccc1-c1cc(C(=O)Nc2sc(C(=O)OC(C)C)c(C)c2C#N)c2ccccc2n1 | -10 | 13 | 63* | 81* | 71 | 32
Cc1sc2nc(C(C)C)nc(SCC(=O)N3CCN(C(=O)c4ccco4)CC3)c2c1C | 0 | 1 | 62* | / | 24 | -5
C/C=C/c1ccc2c(c1)O[C@@H](CN(C)Cc1ccc(F)cc1)[C@H](C)CN([C@@H](C)CO)S2(=O)=O | / | / | 24[16.7 µM] | / | / | /
CCC[C@@H](CN[C@@H](CNC)[C@H](C)CC)NCC1CCC(C(C)(C)C)CC1 (stereo partly drawn) | -7 | / | 13 | 93* | 80 | -18
C[C@H](CO)N1C[C@H](C)[C@@H](CN(C)C(=O)NC2CCCC2)Oc2ncc(C#CCN(C)C)cc2C1=O | / | / | -8[16.7 µM] | -11 | / | /
CCOC(=O)C1Nc2ccc(C(=O)O)cc2C2C=CCC12 (stereo not drawn) | 0 | 100* | -14 | -8 | 2 | 4
O=C(Nc1ccc(Br)cn1)c1cccc(S(=O)(=O)N2CCCC2)c1 | 3 | 0 | 56* | -24 | 8 | -7
C[C@H](CO)N1C[C@H](C)[C@@H](CN(C)CC2CCOCC2)Oc2ncc(-c3cccc(F)c3)cc2C1=O | / | / | 7[16.7 µM] | -19 | / | /
COc1cccc(CNC(=O)C[C@@H]2C=C[C@@H](NS(=O)(=O)c3ccccc3OC)[C@@H](CO)O2)c1 | / | / | -107[16.7 µM] | 5 | / | /
SMILES | Glyco luc inh | NSD2 inh | Env fusion inh | PAX8 reporter | Shn3 inh set2 | EBV LMP1 NFkB
COc1ccc(/C=C2\Sc3ccc(C(=O)N4CCN(Cc5ccccc5)CC4)cc3N(C)C2=O)cc1OC | -6 | 4 | 20 | 77* | 65 | 29
Cc1ccc(NC(=O)c2cccc(Oc3ccc([N+](=O)[O-])cc3)c2)c(C(=O)O)c1 | 1 | 9 | 13 | -2 | -39 | 9
CO[C@H]1CN(C)C(=O)c2ccc(NS(=O)(=O)CC(F)(F)F)cc2OC[C@H](C)N(C(=O)c2ccc3c(c2)OCO3)C[C@@H]1C | / | / | -2[16.7 µM] | -30 | / | /
COc1ccc(C(=O)N2[C@@H](C(C)C)COc3cc(Br)ccc3S2(=O)=O)cc1 | 0 | / | / | 65* | 1 | 14
COc1ccc(C#Cc2ccc3c(c2)[C@]2(C(=O)N3)[C@H](c3ccccc3OCCO)N3[C@H](c4ccccc4)[C@H](c4ccccc4)OC(=O)[C@H]3[C@@H]2C(=O)NC[C@H](O)c2ccccc2)cc1 | / | / | 44[16.7 µM] | 89* | / | /
COc1ccc(-c2n[nH]c3c2CN(C(=O)c2ccc(OC)c(OC)c2)CC3)cc1 | 39* | 0 | 29 | 37 | 6 | 19
C[C@@H]1CCCCO[C@@H](CN(C)S(=O)(=O)c2ccc(F)cc2)[C@@H](C)CN([C@H](C)CO)C(=O)c2cc(NS(=O)(=O)c3cccs3)ccc2O1 | / | / | -21[16.7 µM] | -12 | / | /
C[C@H]1CN([C@@H](C)CO)C(=O)c2cccc(NS(=O)(=O)c3ccc(F)cc3)c2O[C@H]1CN(C)Cc1ccc(C(=O)Nc2ccccc2N)cc1 | / | / | / | -10 | / | /
O=C(N/N=C/c1cccc2cccnc12)c1ccccc1O | -5 | 3 | 16 | 45 | 92* | 5
CCc1ccccc1NC(=O)CN1CCN(C(=O)CNC(=O)Cc2cccc3ccccc23)CC1 | 2 | -1 | / | 27 | 11 | 10
Cc1ccc(-c2nc(-c3ccccn3)no2)cc1Cl | -21 | 5 | 8 | 81* | 70 | 68*
COc1ccc(CN(C)C[C@H]2OCCCC[C@H](C)Oc3ccc(NS(=O)(=O)c4ccc(Cl)cc4)cc3C(=O)N([C@H](C)CO)C[C@H]2C)cc1 | / | / | 40[16.7 µM] | 65* | / | /
CCOC(=O)c1cc([N+](=O)[O-])sc1NC(=O)c1ccc(S(=O)(=O)N2CC3(C)CC2CC(C)(C)C3)cc1 (stereo not drawn) | 1 | / | 43 | 27 | 21 | 46*
C[C@@H]1CN([C@@H](C)CO)C(=O)Cc2cc(NS(=O)(=O)c3cn(C)cn3)ccc2O[C@@H]1CN(C)Cc1ccc(-c2ccccc2)cc1 | / | / | 15[16.7 µM] | / | / | /
C[C@@H]1CCCCO[C@@H](CN(C)C(=O)Nc2ccccc2)[C@H](C)CN([C@@H](C)CO)C(=O)c2cc(NC(=O)C3CCCCC3)ccc2O1 | / | / | -7[16.7 µM] | -9 | / | /
O=C(COC(=O)c1cc(S(=O)(=O)N2CCOCC2)ccc1O)NCc1ccc2c(c1)OCO2 | 1 | -2 | 82* | -3 | 0 | -1
C[C@H]1CN([C@@H](C)CO)C(=O)c2cc(-c3ccc(F)cc3)cnc2O[C@@H]1CN(C)Cc1cncnc1 | / | / | -76[16.7 µM] | / | / | /
O=C(Nc1cccc(F)c1)N1CC(=O)N2[C@@H](CO)[C@H](c3ccc(-c4ccccc4)cc3)[C@@H]2C1 | / | / | / | 6 | / | /

Source: PubChem BioAssay (Broad Institute)
